Measurements reported in PubChem BioAssay (NCI).
The panel holds about 79,000 compounds, 15% with a hit somewhere; the sample as a whole holds those more often. Unmarked numbers belong to inactive results. Activity calls are given as the source filed them. Cut-off read from the data, not from the text of the source: active = growth inhibition above about 70%; inactive = the rest.

Test: NCI Yeast Anticancer Drug Screen. Data for the mec2-1 strain (AID 157)
Conditions: S. cerevisiae mec2-1 strain, at 50.0 µM (retest, dose inferred, filed as 5.0), active compounds read high
In short: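 Vehicle-treated cultures served as reference for growth inhibition of compound-exposed mec2-1 yeast.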
In the case of `CC(=O)O[C@H]1CC[C@]2(C)C3=CC[C@]4(C)[C@@H](C(C)=O)CC[C@H]4[C@@]34C=C[C@]2(C1)C1C(=O)OC(=O)C14` (stereo partly specified), the growth inhibition is reported as 6%. In the case of `Cc1cc(O)c2c(c1)C(=O)c1c(c(O)cc(O)c1-c1c(O)cc(O)c3c1C(=O)c1cc(C)cc(O)c1C3=O)C2=O`, the growth inhibition is reported as 70% (active). With `NC(=O)/C(=N\NC(=O)c1cc2ccccc2cc1O)C1C(=O)N(c2ccccc2)N=C1N` (stereo unspecified) the growth inhibition was 6%. With `CCNC(=S)NNC(=S)NNc1ccccc1` the growth inhibition was 100% (active). For `OCC(O)C(O)C(O)C(O)C(O)C(/C=N/Nc1ccccc1)=N/Nc1ccccc1` (stereo unspecified), the growth inhibition was 95% (active). For `O=C(CN(Cc1ccccc1)Cc1ccccc1)c1ccccc1`, the growth inhibition was 34%. With `COC(=O)C1CCC(c2ccccc2)CC1C(=O)OC` (stereo unspecified) the growth inhibition was 6%. In the case of `COc1ccc2c(c1)C(=O)C(Br)CC2` (stereo unspecified), the growth inhibition is reported as 99% (active). In the case of `O=C1c2ccccc2C(=O)c2sc(Nc3ccc(Cl)cc3)nc21`, the growth inhibition is reported as 99% (active). In the case of `O=Nc1c(-c2cccc([N+](=O)[O-])c2)nc2cnccn12`, the growth inhibition is reported as 99% (active). In the case of `CC/C(=N\NS(=O)(=O)c1ccc(C)cc1)c1cccc(OC)c1`, the growth inhibition is reported as 37%. With `NNC(=S)NN/C=C(\C=Nc1ccccc1)[N+](=O)[O-]` the growth inhibition was 70% (active). With `CC(C)(C)c1ccc(CN2CCN(C(c3ccccc3)c3ccc(Cl)cc3)CC2)cc1` (stereo unspecified) the growth inhibition was 17%. `O=C1OCc2cccc3cccc1c23` showed a growth inhibition of 43%. `CC(C)CC(NC(=O)COc1c(Cl)cc(Cl)c(Cl)c1Cl)C(=O)O` (stereo unspecified) showed a growth inhibition of 39%. `CC1CCN(CCC(=O)c2cccc(O)c2)CC1` gave a growth inhibition of 44%.
